The text below walks through data of paper PMC4081100, “A DNA-binding-site landscape and regulatory network analysis for NAC transcription factors in Arabidopsis thaliana”.

Common to all, as to test: universal protein binding microarray (PBM); transcription factors of Arabidopsis thaliana; high values mean tight binding
One test concerns the target T1, GST-ANAC092(1-176) (Arabidopsis thaliana, UniProt Q9FKA0 1-176).
T1 sequence: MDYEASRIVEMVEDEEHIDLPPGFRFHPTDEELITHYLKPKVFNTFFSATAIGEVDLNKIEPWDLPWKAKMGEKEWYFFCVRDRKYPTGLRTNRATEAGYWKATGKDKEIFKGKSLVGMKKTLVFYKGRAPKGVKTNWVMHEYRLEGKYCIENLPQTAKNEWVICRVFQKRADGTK
The following applies: protein: recombinant; tags: GST; chain copies: 2; dsDNA, one strand shown. The essentials: (§1)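 Each value is a normalised enrichment score (E-score) describing binding. The GST-tagged proteins, NAC-domain, full-length or DNA-binding-domain, were induced in cells (zinc-finger proteins with zinc acetate added) and purified on glutathione–Sepharose 4B. They were applied at 200 to 500 nM final, in duplicate, to double-stranded custom all-10-mer Agilent 4 × 180K arrays, and gapped and ungapped 8-mers were scored.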

In a further test the target is T2, GST-ATAF1 NAC domain (Arabidopsis thaliana, UniProt Q39013 7-158).
T2 sequence: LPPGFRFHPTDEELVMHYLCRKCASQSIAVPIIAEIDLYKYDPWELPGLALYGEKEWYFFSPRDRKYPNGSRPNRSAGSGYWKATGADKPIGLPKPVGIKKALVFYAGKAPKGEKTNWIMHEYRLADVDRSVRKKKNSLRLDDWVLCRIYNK
The following applies: protein: recombinant; tags: GST; chain copies: 2; dsDNA, one strand shown. An outline of the steps: as §1

In test [1] the target is T3, GST-ANAC092(1-285) full length (Arabidopsis thaliana, UniProt Q9FKA0 1-285).
T3 sequence: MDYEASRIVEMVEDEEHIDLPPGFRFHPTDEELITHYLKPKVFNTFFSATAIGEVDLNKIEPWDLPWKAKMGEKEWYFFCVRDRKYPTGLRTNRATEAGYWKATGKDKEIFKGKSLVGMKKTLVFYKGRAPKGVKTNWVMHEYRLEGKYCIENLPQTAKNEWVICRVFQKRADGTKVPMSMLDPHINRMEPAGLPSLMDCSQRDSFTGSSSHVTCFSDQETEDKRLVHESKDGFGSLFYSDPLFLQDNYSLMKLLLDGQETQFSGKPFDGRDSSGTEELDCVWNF
The conditions noted are these: protein: recombinant; tags: GST; chain copies: 2; dsDNA, one strand shown. An outline of the steps: as §1

The target of another test is T4, GST-NST2(1-184) (Arabidopsis thaliana, UniProt Q9M274 1-184).
T4 sequence: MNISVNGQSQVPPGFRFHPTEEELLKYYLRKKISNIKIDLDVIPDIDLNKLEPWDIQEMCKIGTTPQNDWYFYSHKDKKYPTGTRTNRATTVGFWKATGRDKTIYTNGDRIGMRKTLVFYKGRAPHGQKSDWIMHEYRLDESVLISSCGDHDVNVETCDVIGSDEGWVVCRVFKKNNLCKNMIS
The following applies: protein: recombinant; tags: GST; chain copies: 2; dsDNA, one strand shown. The essentials:
as §1

For the next test, the target named is T5, GST-NTL8 NAC domain (Arabidopsis thaliana, UniProt Q9XIN7 14-156).
T5 sequence: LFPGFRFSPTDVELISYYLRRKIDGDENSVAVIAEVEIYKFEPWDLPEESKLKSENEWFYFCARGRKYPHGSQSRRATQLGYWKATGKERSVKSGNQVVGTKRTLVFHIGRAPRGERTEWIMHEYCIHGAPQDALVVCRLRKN
The conditions noted are these: protein: recombinant; tags: GST; chain copies: 2; dsDNA, one strand shown. The essentials:
as §1

A further test addresses T6, GST-SND1(1-203) (Arabidopsis thaliana, UniProt Q9LPI7 1-203).
T6 sequence: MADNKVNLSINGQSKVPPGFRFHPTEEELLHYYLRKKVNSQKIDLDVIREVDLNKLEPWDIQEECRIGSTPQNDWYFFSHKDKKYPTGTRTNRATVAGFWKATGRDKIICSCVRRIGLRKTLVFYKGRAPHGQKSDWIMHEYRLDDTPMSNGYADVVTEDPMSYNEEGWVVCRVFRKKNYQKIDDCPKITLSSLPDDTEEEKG
The conditions noted are these: protein: recombinant; tags: GST; chain copies: 2; dsDNA, one strand shown. The essentials:
as §1

The next test addresses GST-NTL6(1-168) (Arabidopsis thaliana, UniProt Q9SCK6 1-168). The following applies: protein: recombinant; tags: GST; chain copies: 2; dsDNA, one strand shown. An outline of the steps: as §1
Another test addresses T7, GST-ANAC019 NAC domain (Arabidopsis thaliana, UniProt Q9C932 14-162).
T7 sequence: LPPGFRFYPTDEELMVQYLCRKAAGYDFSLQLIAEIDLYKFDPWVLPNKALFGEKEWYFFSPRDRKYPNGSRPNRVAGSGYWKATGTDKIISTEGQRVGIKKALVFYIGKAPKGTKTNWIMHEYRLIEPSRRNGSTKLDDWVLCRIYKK
The conditions noted are these: protein: recombinant; tags: GST; chain copies: 2; dsDNA, one strand shown. The essentials: as §1

For the next test, the target named is T8, GST-ANAC055(1-171) (Arabidopsis thaliana, UniProt Q9LDY8 1-171).
T8 sequence: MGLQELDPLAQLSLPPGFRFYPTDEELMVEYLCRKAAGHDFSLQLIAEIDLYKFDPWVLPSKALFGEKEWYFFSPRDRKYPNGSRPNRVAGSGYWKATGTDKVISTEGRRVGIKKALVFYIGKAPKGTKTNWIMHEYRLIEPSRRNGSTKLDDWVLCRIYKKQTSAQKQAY
The following applies: protein: recombinant; tags: GST; chain copies: 2; dsDNA, one strand shown. An outline of the steps: as §1

A further test has as its target T9, GST-VND3 NAC domain (Arabidopsis thaliana, UniProt Q9FH59 12-162).
T9 sequence: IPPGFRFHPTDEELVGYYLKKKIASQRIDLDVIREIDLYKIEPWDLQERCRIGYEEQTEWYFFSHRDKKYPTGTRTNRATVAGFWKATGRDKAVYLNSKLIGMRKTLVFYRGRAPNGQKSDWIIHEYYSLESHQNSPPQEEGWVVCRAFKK
The following applies: protein: recombinant; tags: GST; chain copies: 2; dsDNA, one strand shown. The essentials:
as §1

In a further test the target is T10, GST-VND7 NAC domain (Arabidopsis thaliana, UniProt Q9C8W9 9-158).
T10 sequence: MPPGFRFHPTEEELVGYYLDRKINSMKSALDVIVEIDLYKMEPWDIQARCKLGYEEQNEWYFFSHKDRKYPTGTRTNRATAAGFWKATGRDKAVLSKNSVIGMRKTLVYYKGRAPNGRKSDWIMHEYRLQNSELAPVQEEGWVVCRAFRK
The following applies: protein: recombinant; tags: GST; chain copies: 2; dsDNA, one strand shown. An outline of the steps:
as §1

Another test concerns the target GST-WRKY1(266-371) (Arabidopsis thaliana, UniProt Q9SI37 266-371). The conditions noted are these: protein: recombinant; tags: GST; dsDNA, one strand shown. The essentials:
as §1

The next test addresses T11, GST-NAP(1-166) (Arabidopsis thaliana, UniProt O49255 1-166).
T11 sequence: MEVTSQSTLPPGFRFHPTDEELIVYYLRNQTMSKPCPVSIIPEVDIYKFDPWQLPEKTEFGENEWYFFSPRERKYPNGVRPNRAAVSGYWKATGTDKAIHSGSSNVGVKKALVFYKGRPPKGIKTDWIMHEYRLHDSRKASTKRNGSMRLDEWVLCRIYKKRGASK
The following applies: protein: recombinant; tags: GST; chain copies: 2; dsDNA, one strand shown. The essentials: as §1

Chain of GST-WRKY1(266-371) (Q9SI37 266-371): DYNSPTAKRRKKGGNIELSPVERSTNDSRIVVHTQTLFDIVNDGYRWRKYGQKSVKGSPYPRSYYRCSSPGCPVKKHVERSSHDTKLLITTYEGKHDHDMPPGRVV
Chain of GST-NTL6(1-168) (Q9SCK6 1-168): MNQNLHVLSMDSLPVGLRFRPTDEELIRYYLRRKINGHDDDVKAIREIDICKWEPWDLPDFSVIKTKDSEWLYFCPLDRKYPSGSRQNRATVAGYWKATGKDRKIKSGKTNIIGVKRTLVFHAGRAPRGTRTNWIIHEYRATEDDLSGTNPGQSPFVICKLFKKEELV

GCACTCAA: the binding signal stood at 0.391 E-score in the test with GST-ANAC092(1-176); 0.0807 E-score with GST-ATAF1 NAC domain; 0.426 E-score in test [1]; 0.196 E-score in the test with GST-NST2(1-184); 0.0643 E-score with GST-NTL8 NAC domain; 0.263 E-score with GST-SND1(1-203).
Turning to AAGACCAA, the binding signal is 0.18 E-score in the test with GST-NTL6(1-168); 0.0878 E-score with GST-ANAC019 NAC domain; 0.172 E-score in the test with GST-ANAC055(1-171); 0.105 E-score with GST-ATAF1 NAC domain; 0.124 E-score in test [1]; 0.18 E-score with GST-NST2(1-184). In addition, the binding signal amounted to 0.151 E-score in the test with GST-VND3 NAC domain, 0.124 E-score in the test with GST-VND7 NAC domain and 0.42 E-score with GST-WRKY1(266-371).
Regarding AAGGAAGC, the binding signal with GST-ANAC092(1-176) worked out at 0.219 E-score; in the test with GST-NTL6(1-168), 0.43 E-score; with GST-ANAC055(1-171), 0.0894 E-score; in test [1] it was 0.13 E-score; with GST-NST2(1-184), 0.185 E-score; with GST-NTL8 NAC domain, 0.188 E-score. Moreover, in the test with GST-SND1(1-203), the binding signal is 0.175 E-score.
For GTCAACGA, the binding signal in the test with GST-VND3 NAC domain is 0.0713 E-score; in the test with GST-VND7 NAC domain, 0.104 E-score; in the test with GST-WRKY1(266-371), 0.486 E-score.
Take ATCGCGTG: the binding signal with GST-ANAC092(1-176) is 0.382 E-score; in test [1] it was 0.441 E-score; with GST-NST2(1-184), 0.135 E-score; with GST-SND1(1-203), 0.266 E-score.
As for AGGTAAGG, the binding signal with GST-NTL6(1-168) came to 0.27 E-score; with GST-ANAC019 NAC domain it was 0.101 E-score; in [1], 0.0822 E-score; with GST-NTL8 NAC domain it was 0.424 E-score; with GST-SND1(1-203) it was 0.147 E-score.
With GCTAAGGA, the binding signal with GST-NTL6(1-168) came to 0.41 E-score; in test [1], 0.142 E-score; with GST-SND1(1-203), 0.064 E-score.
For the sequence TACGCGAA, the binding signal amounted to 0.268 E-score with GST-ANAC092(1-176); 0.0984 E-score with GST-ANAC055(1-171); 0.119 E-score with GST-ATAF1 NAC domain; 0.368 E-score in [1]; 0.0761 E-score with GST-NAP(1-166); 0.185 E-score with GST-NST2(1-184). The binding signal with GST-SND1(1-203) was determined as 0.416 E-score.
As for ACAGTCAA, the binding signal amounted to 0.141 E-score in the test with GST-ANAC092(1-176); 0.0601 E-score in the test with GST-ANAC055(1-171); 0.081 E-score in the test with GST-ATAF1 NAC domain; 0.0848 E-score in [1]; 0.0868 E-score with GST-NAP(1-166); 0.164 E-score with GST-NTL8 NAC domain. The binding signal with GST-VND3 NAC domain amounted to 0.0711 E-score; with GST-VND7 NAC domain, 0.0752 E-score; with GST-WRKY1(266-371), 0.477 E-score.
Regarding GTATTGAC, the binding signal with GST-ANAC092(1-176) was determined as 0.0776 E-score; with GST-ANAC055(1-171), 0.0594 E-score; in [1], 0.147 E-score; with GST-NAP(1-166), 0.121 E-score; with GST-VND3 NAC domain, 0.0734 E-score; in the test with GST-VND7 NAC domain, 0.0877 E-score. Further, in the test with GST-WRKY1(266-371), the binding signal was 0.455 E-score.
Turning to CTAAGGAA, the binding signal in the test with GST-ANAC092(1-176) was determined as 0.125 E-score; with GST-NTL6(1-168), 0.47 E-score; in test [1] it was 0.128 E-score; with GST-NST2(1-184) it was 0.144 E-score; in the test with GST-NTL8 NAC domain, 0.246 E-score; in the test with GST-SND1(1-203), 0.306 E-score.
Take ACGCCACC: the binding signal with GST-ANAC092(1-176) worked out at 0.456 E-score; with GST-ANAC019 NAC domain, 0.145 E-score; with GST-ANAC055(1-171) it was 0.0815 E-score; in the test with GST-ATAF1 NAC domain, 0.262 E-score; in test [1], 0.472 E-score; with GST-NAP(1-166), 0.0741 E-score. In addition, the binding signal in the test with GST-NST2(1-184) was determined as 0.276 E-score; with GST-SND1(1-203) it was 0.408 E-score.
On to ATTGACCA, for which the binding signal is 0.0698 E-score with GST-ANAC092(1-176); 0.072 E-score in the test with GST-ANAC055(1-171); 0.107 E-score with GST-ATAF1 NAC domain; 0.0788 E-score in test [1]; 0.163 E-score in the test with GST-NTL8 NAC domain; 0.129 E-score in the test with GST-VND3 NAC domain. For the same sequence, the binding signal was 0.0794 E-score with GST-VND7 NAC domain and 0.482 E-score with GST-WRKY1(266-371).
Consider ACGCCACG, for which the binding signal with GST-ANAC092(1-176) worked out at 0.382 E-score; with GST-ANAC019 NAC domain, 0.147 E-score; with GST-ANAC055(1-171), 0.14 E-score; in the test with GST-ATAF1 NAC domain it was 0.0586 E-score; in test [1], 0.409 E-score; with GST-NST2(1-184), 0.128 E-score. For the same sequence, in the test with GST-SND1(1-203), the binding signal stood at 0.249 E-score.
